Measurements reported in publication PMC4552634, “A New Set of Chemical Starting Points with Plasmodium falciparum Transmission-Blocking Potential for Antimalarial Drug Discovery” (PLoS ONE, 2015).
Screen size: about 13,000 compounds; about 3,200 (25%) showed an effect of 50% or more. The list shows a part of the results.

System: P. falciparum stage V gametocytes
Parameters: BacTiter-Glo ATP luminescence viability of purified stage V gametocytes in 384-well plates, per cent inhibition versus DMSO
Settings: 48 h, 5 µM; inhibitor

SMILES	% Inhibition [%]
CCCOc1cc(O)c(-c2n[nH]c(C)c2Oc2ccccc2)cc1CC [TCMDC-125714]	-75.18
CN1CCCN(Cc2ccc(-c3cccc(NC(=O)c4ccc(F)cc4)c3)cc2)CC1 [TCMDC-132634]	12.81
CC1(C)[C@H]2CC[C@@H](CNc3nc(NCCc4cnc[nH]4)nc(Nc4ccc(Oc5ccccc5)cc4)n3)[C@@H]1C2 [TCMDC-139744]	-37.07
COc1cc(C=NNc2cc(C)nc3ccccc23)cc(OC)c1OC [TCMDC-123958]	-11.67
CC(=O)c1cc(N2CCCC2)ccc1N [TCMDC-125017]	-63.54
Cc1noc(C)c1C(=O)N1CCc2cc3nccc(N4CCN5CCC[C@H]5C4)c3cc21 [TCMDC-140041]	-37.7
CCCc1c(C(=O)NC2CCC(CN3CCC(c4c[nH]c5ccccc45)CC3)CC2)cnn1-c1ccccc1 (stereo not drawn) [TCMDC-139954]	89.66
Cn1cncc1C(=O)Nc1cccc(-c2ccc(-c3nc4ccccc4[nH]3)cc2)c1 [TCMDC-137060]	87.09
O=C(Nc1ccccc1Cl)c1cc2ccccc2cc1O [TCMDC-123494]	9.579
Cc1c(C)c2c(c(C)c1O)CC[C@](C)(C(=O)N1CCC(CN3CCC(c4c[nH]c5ccccc45)CC3)CC1)O2 [TCMDC-139892]	-67.77
Nc1nc(N)c2c(ccc3c2ccn3Cc2cccc3ccccc23)n1 [TCMDC-137996]	88.02
Nc1ncc(-c2ccccc2)cc1/C=C/c1cccnc1 [TCMDC-135534]	59.51
CCOC(=O)NC1=NC(C)(C)N(OCc2ccc(Cl)c(Cl)c2)C(NC(=O)OCC)=N1 [TCMDC-131729]	1.326
Cc1ccc(N2C(=O)C3C(C2=O)C2(c4ccccc4)C(=O)C3(c3ccccc3)C(c3ccccc3)=C2c2ccccc2)c(C)c1 (stereo not shown) [TCMDC-124184]	31.21
COc1ccccc1C1CC(c2ccc(C)cc2)=NN1C(=O)c1ccccc1 (stereo not drawn) [TCMDC-123887]	21.23
O=C(NC1CC1)c1ccc(N2CCCC(COc3ccc4c(c3)CCCC4)C2)nc1 (stereo not shown) [TCMDC-134263]	18.7
COc1cc2[nH]c(-c3ccc(O)cc3)c(C)c(=O)c2c(OC)c1OC [TCMDC-137449]	59.36
Cc1cccc2[nH]c(-c3ccc(-c4cccc(NC(=O)C(=O)c5cccn5C)c4)cc3)nc12 [TCMDC-136907]	90.5
COCCCNc1nc2cc(OC)c(OC)cc2c2nc(-c3ccccc3)nn12 [TCMDC-124408]	0.2335
Oc1cc(Nc2ccnc3cc(-c4ccc(CN5CCCCC5)o4)ccc23)c(Cl)cc1F [TCMDC-138485]	11.9
N#Cc1cccc(C(O)C2CN(CCC3CCCCC3)CCC2(O)c2ccccc2)c1 (stereo not drawn) [TCMDC-131999]	-28.27
O=C(/C=C/c1ccc(Cl)cc1)NCCCCCN1CCN(C(=O)Nc2ccc(Cl)c(C(F)(F)F)c2)CC1 [TCMDC-136093]	12.32
O=C(NCCCCN1CCCC2c3cccc(O)c3CCC21)c1ccc(-c2ccccc2)cc1 (stereo not drawn) [TCMDC-139080]	37.51
c1ccc2c(CNc3ccnc(NCc4cccc5ccccc45)n3)cccc2c1 [TCMDC-131861]	43.11

SMILES	% Inhibition [%]
Cc1cc(C(=O)NC2CCN(Cc3ccccc3)CC2)ccc1-c1nc2ccc(C(F)(F)F)cc2[nH]1 [TCMDC-140120]	-4.747
COc1ccc2nccc([C@@H](O)CN3CCC(NC(=O)c4ccc5nc(-n6cccc6)sc5c4)CC3)c2c1 [TCMDC-141027]	-24.62
O=C(NC1CCN(Cc2ccccc2)CC1)c1ccc(-c2nc3cc(Cl)c(Cl)cc3[nH]2)s1 [TCMDC-140086]	-3.887
NCC1(c2nc(-c3ccc(Cl)c(O)c3)c(-c3ccncc3)[nH]2)CCCCC1 [TCMDC-141154]	57.41
O=C(C=Cc1ccc(Cl)c(Cl)c1)NCCCCCN1CCC(CCCNS(=O)(=O)c2cccc(C(F)(F)F)c2)CC1 [TCMDC-139591]	107.6
O=C(Nc1cccc(-c2cccc(-c3ccc(F)cc3)n2)c1)c1ccc([N+](=O)[O-])o1 [TCMDC-124807]	101.6
FC(F)(F)c1ccc2[nH]c(-c3ccc(-c4ccc(CN5CCN(c6cnccn6)CC5)cc4)cc3)nc2c1.O=C(O)C(F)(F)F [TCMDC-132678]	-10.34
O=C(Nc1cccc(-c2ccc(CN3CCNCC3)cc2)c1)c1cccc(Cl)c1 [TCMDC-132640]	-31.19
CS(=O)(=O)CCNCc1cccc(-c2cc3c(Nc4ccc5c(cnn5Cc5ccccc5)c4)ncnc3s2)c1 [TCMDC-134664]	-36.31
COc1c(C2CCN(CCN3CCC(NC(=O)c4ccc(-c5ccc(C(F)(F)F)cc5)cc4)CC3)CC2)ccc2c1CCCC2 [TCMDC-138857]	16.95
O=C(/C=C/c1ccc(Cl)c(Cl)c1)N1CCC(CCN2CCc3[nH]c4ccccc4c3C2)CC1 [TCMDC-134173]	-40.99
N#Cc1ccc(-c2ccc(C(=O)Nc3ccc4c(c3)CCN(C3CCC3)CC4)nc2)cc1 [TCMDC-136032]	15.17
Cc1cc(-c2ccc(NC(=O)Nc3ccc4nccc(N5CCN(C)CC5)c4c3)cc2C)cc(C)n1 [TCMDC-139355]	10.84
Cc1cc(NC(=O)Nc2ccc3sccc3c2)c2ccccc2n1 [TCMDC-138970]	36.17
CCn1c(Cc2ccccc2)nnc1SCC(=O)N1c2ccccc2Sc2ccccc21 [TCMDC-124373]	-22.31
Cn1cc(CN2CCC(OC(c3ccccc3)c3ccc(Cl)cc3)CC2)cn1 (stereo not drawn) [TCMDC-136165]	63.85
COc1ccc(CNC(=O)Nc2cccc(-c3csc(N=C(N)N)n3)c2)cc1 [TCMDC-139554]	8.01
COc1ccc(CN2CCC(Oc3cccc(NC(=O)c4ccc(C(F)(F)F)cc4)c3)CC2)cc1 [TCMDC-133735]	-21.77
N#CC(NC(=O)C=Cc1ccccc1)c1ccccc1 (stereo not shown) [TCMDC-131635]	-0.4742
O=S(=O)(NCCN1CCCC1)c1ccc(-c2ccc(CNCc3ccsc3)cc2)s1 [TCMDC-132285]	78.64
CC(=O)Nc1ccc(OCCCN(Cc2ccccc2C(F)(F)F)c2ccc(C(F)(F)F)c(C#N)c2)c(Cl)c1 [TCMDC-132785]	61.05
COc1ccc2nccc([C@@H](O)CN3CCC(NC(=O)c4ccc(Oc5ccccc5)cc4)CC3)c2c1 [TCMDC-141028]	-18.23
O=c1cc(NC[C@H]2CCC[C@@H]2NC2CCCc3c2[nH]c2ccccc32)[nH]c2ccccc12 (stereo partly shown) [TCMDC-139785]	10.53
Cc1cc(N(C)C2CCN(C)C2)nc(Nc2ccc(Cl)cc2)n1 (stereo not shown) [TCMDC-137010]	65.31

SMILES	% Inhibition [%]
CCCCCCN1CCCN(Cc2ccc(C(=O)Nc3ccc(Cl)cc3)cc2)CC1 [TCMDC-136416]	35.96
CCCc1ccccc1Nc1nc(C)cc(N(CC)CCCN2CCCCC2)n1 [TCMDC-132434]	49.3
CCCCCOc1ccc(C(O)C(CN2CCCCC2)c2ccccc2)cc1 (stereo not shown) [TCMDC-124165]	1.137
Cc1ccc2nc(-c3ccc(C(=O)NC4CCN(Cc5ccccc5)CC4)s3)[nH]c2c1 [TCMDC-140399]	-1.012
CCN(CC(C)O)C(=O)c1ccc(-c2cccc(-c3nc4cccc(C)c4[nH]3)c2)cc1 (stereo not shown) [TCMDC-132502]	84.23
CCNc1cc(C(=O)N[C@@H](Cc2ccccc2)[C@H](O)CNCc2cccc(-c3cncnc3)c2)cc(N2CCCC2=O)c1 [TCMDC-141687]	18.59
COc1ccc(CNc2ccnc(-n3cnc4cc(C)c(C)cc43)n2)cc1Cl [TCMDC-135878]	49.39
FC(F)(F)c1ccc2[nH]c(-c3ccc(-c4ccc(CNCC5CCCO5)cc4)s3)nc2c1.O=C(O)C(F)(F)F (stereo not shown) [TCMDC-133092]	-19.94
Cn1nccc1C(=O)NCCNCc1cccc(-c2ccc(-c3nc4cc(C(F)(F)F)ccc4[nH]3)cc2)c1.O=C(O)C(F)(F)F [TCMDC-133014]	-13.72
CC(C)(C)OC(=O)/C=C(\C(=O)OCc1ccc([N+](=O)[O-])cc1)c1csc(NC(c2ccccc2)(c2ccccc2)c2ccccc2)n1 [TCMDC-131971]	65.48
CC1CCN(CC[C@H]2CCCN2S(=O)(=O)c2cccc(NC(=O)c3ccc(-c4ccc(Cl)cc4)o3)c2)CC1 [TCMDC-141078]	-28.73
CCN(CC)C(C)(C)CN(Cc1ccc(-c2ccc(C(F)(F)F)cc2)cc1)C(=O)Cn1c(CCc2cccc(F)c2F)nc(=O)c2ccccc21 [TCMDC-141049]	64.05
CCCCCN1CCCC(NS(=O)(=O)c2ccc(C(=O)Nc3cccc(C(F)(F)F)c3)cc2)C1 (stereo not shown) [TCMDC-132774]	-2.262
CCCCNCc1ccc(-c2nc(CN(CCCn3ccnc3)C(=O)Nc3ccc(CC)cc3)cs2)cc1 [TCMDC-141639]	61.14
O=C(Nc1ccc(Cl)cc1)Nc1cccc(-c2ccc(-c3nc4ccc(F)cc4[nH]3)cc2)c1 [TCMDC-133183]	78.47
CC(C)(C)c1cc(N=NC(=O)c2ccncc2)cc(C(C)(C)C)c1O [TCMDC-123490]	-20.54
O=C(Nc1ccc(Cl)cc1F)NC1CCN(CCCCCNC(=O)C2CC2c2ccc(Cl)c(Cl)c2)CC1 (stereo not shown) [TCMDC-136258]	66.19
Cc1cn(CC(=O)Nc2cccc(-c3cccc(-c4nc5c(C)cccc5[nH]4)c3)c2)c(=O)[nH]c1=O [TCMDC-137037]	-3.611
CC(=O)N1Cc2ccccc2C1=O [TCMDC-131706]	7.417
COc1cc(C(=O)NC2CCN(Cc3ccccc3)CC2)ccc1-c1nc2cc(Cl)c(Cl)cc2[nH]1 [TCMDC-140078]	-56.44
CC(=O)Nc1ccc(Nc2cc(C)nc(Nc3ccc(NC(C)=O)cc3)n2)cc1 [TCMDC-125764]	22.75
O=C(N[C@@H](CC1CCCCC1)C(=O)NCCN1CCCCC1)c1ccc(O)c(-c2ccc(Cl)c(Cl)c2)c1 [TCMDC-140862]	10.77
